Assay results as given in the supplement of paper PMC10981050.
Several values for one entry are separate records, joined by “and”; a condition that tells them apart may be missing. Identical values can stand only once.

Assays:
Assay in all cases: cell viability relative to vehicle control; higher = less cytotoxic
Conditions in all cases: 10 µM
[1] = test system: K562
Summary of the method: (§1)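 CRISPR-edited mutant clones and isogenic wild-type clones from four leukaemia lines were screened against Selleck bioactive, kinase and epigenetic probe libraries, with identity-inconsistent compounds excluded. Each compound was acoustically dispensed at a single 10 µM dose into 384-well plates holding 2000 cells in 50 µL medium per well. After 48 h the supernatant was removed and CellTiter-Glo luminescence was read. Viability was expressed as percent of the on-plate vehicle control and analysed in Genedata Screener.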

[2] = test system: MARIMO
Summary of the method: as §1

[3] = test system: MOLM14
Summary of the method: as §1

[4] = test system: OCI-AML2
Summary of the method: as §1

## COc1cc(-c2cn(C)c(=O)c3cnccc23)cc(OC)c1CN(C)C
[1]; SRSF2 genotype: SRSF2 P95H/wt
  cell viability: 104% and 95.7%
[1]; SRSF2 genotype: SRSF2 wt/wt
  cell viability: 105%
[2]; SRSF2 genotype: SRSF2 P95H/wt
  cell viability: 99.4%
[2]; SRSF2 genotype: SRSF2 wt/wt
  cell viability: 87.2%
[3]; SRSF2 genotype: SRSF2 P95H/wt
  cell viability: 103%
[3]; SRSF2 genotype: SRSF2 wt/wt
  cell viability: 95.9%
[4]; SRSF2 genotype: P95H/wt
  cell viability: 98.6%
[4]; SRSF2 genotype: wt/wt
  cell viability: 113%

## O=c1cc(-c2ccc(O)cc2)oc2c([C@@H]3OC[C@H](O)[C@H](O)[C@H]3O)c(O)c([C@@H]3O[C@H](CO)[C@@H](O)[C@H](O)[C@H]3O)c(O)c12 [Schaftoside]
[1]; SRSF2 genotype: SRSF2 P95H/wt
  cell viability: 113% and 106%
[1]; SRSF2 genotype: SRSF2 wt/wt
  cell viability: 113%
[2]; SRSF2 genotype: SRSF2 P95H/wt
  cell viability: 108%
[2]; SRSF2 genotype: SRSF2 wt/wt
  cell viability: 107%
[3]; SRSF2 genotype: SRSF2 P95H/wt
  cell viability: 112%
[3]; SRSF2 genotype: SRSF2 wt/wt
  cell viability: 105%
[4]; SRSF2 genotype: P95H/wt
  cell viability: 106%
[4]; SRSF2 genotype: wt/wt
  cell viability: 105%

## O=C(NC(Cc1cc(=O)[nH]c2ccccc12)C(=O)O)c1ccc(Cl)cc1 (stereo not given) [Rebamipide]
[1]; SRSF2 genotype: SRSF2 P95H/wt
  cell viability: 99.4% and 101%
[1]; SRSF2 genotype: SRSF2 wt/wt
  cell viability: 96.4%
[2]; SRSF2 genotype: SRSF2 P95H/wt
  cell viability: 96.9%
[2]; SRSF2 genotype: SRSF2 wt/wt
  cell viability: 100%
[3]; SRSF2 genotype: SRSF2 P95H/wt
  cell viability: 104%
[3]; SRSF2 genotype: SRSF2 wt/wt
  cell viability: 101%
[4]; SRSF2 genotype: P95H/wt
  cell viability: 94.8%
[4]; SRSF2 genotype: wt/wt
  cell viability: 102%

## O=C(NCc1ccccc1)c1csc(Nc2ccncn2)n1 [Thiazovivin]
[1]; SRSF2 genotype: SRSF2 P95H/wt
  cell viability: 100% and 101%
[1]; SRSF2 genotype: SRSF2 wt/wt
  cell viability: 100%
[2]; SRSF2 genotype: SRSF2 P95H/wt
  cell viability: 80.5%
[2]; SRSF2 genotype: SRSF2 wt/wt
  cell viability: 94.7%
[3]; SRSF2 genotype: SRSF2 P95H/wt
  cell viability: 37.8%
[3]; SRSF2 genotype: SRSF2 wt/wt
  cell viability: 86.8%
[4]; SRSF2 genotype: P95H/wt
  cell viability: 46%
[4]; SRSF2 genotype: wt/wt
  cell viability: 49.5%

## C#C[C@]1(O)CC[C@H]2[C@@H]3CCC4=CC(=O)CC[C@@H]4[C@H]3C(=C)C[C@@]21CC [Etonogestrel]
[1]; SRSF2 genotype: SRSF2 P95H/wt
  cell viability: 82.9% and 75.4%
[1]; SRSF2 genotype: SRSF2 wt/wt
  cell viability: 80.4%
[2]; SRSF2 genotype: SRSF2 P95H/wt
  cell viability: 78.6%
[2]; SRSF2 genotype: SRSF2 wt/wt
  cell viability: 88.8%
[3]; SRSF2 genotype: SRSF2 P95H/wt
  cell viability: 84.9%
[3]; SRSF2 genotype: SRSF2 wt/wt
  cell viability: 89.9%
[4]; SRSF2 genotype: P95H/wt
  cell viability: 88%
[4]; SRSF2 genotype: wt/wt
  cell viability: 88.3%

## O=C(O)C[C@H](O)C[C@H](O)/C=C/c1c(C2CC2)nc2ccccc2c1-c1ccc(F)cc1 [Pitavastatin calcium (Livalo)]
[1]; SRSF2 genotype: SRSF2 P95H/wt
  cell viability: 37.4% and 50.7%
[1]; SRSF2 genotype: SRSF2 wt/wt
  cell viability: 34.6%
[2]; SRSF2 genotype: SRSF2 P95H/wt
  cell viability: 25.3%
[2]; SRSF2 genotype: SRSF2 wt/wt
  cell viability: 34.4%
[3]; SRSF2 genotype: SRSF2 P95H/wt
  cell viability: 32.9%
[3]; SRSF2 genotype: SRSF2 wt/wt
  cell viability: 48.4%
[4]; SRSF2 genotype: P95H/wt
  cell viability: 1.41%
[4]; SRSF2 genotype: wt/wt
  cell viability: 4.89%

## COc1ccc2[nH]c([S+]([O-])Cc3ncc(C)c(OC)c3C)nc2c1 (stereo not given) [Omeprazole (Prilosec)]
[1]; SRSF2 genotype: SRSF2 P95H/wt
  cell viability: 97.3% and 91.5%
[1]; SRSF2 genotype: SRSF2 wt/wt
  cell viability: 95.6%
[2]; SRSF2 genotype: SRSF2 P95H/wt
  cell viability: 92.8%
[2]; SRSF2 genotype: SRSF2 wt/wt
  cell viability: 98.5%
[3]; SRSF2 genotype: SRSF2 P95H/wt
  cell viability: 94.9%
[3]; SRSF2 genotype: SRSF2 wt/wt
  cell viability: 95.8%
[4]; SRSF2 genotype: P95H/wt
  cell viability: 98%
[4]; SRSF2 genotype: wt/wt
  cell viability: 100%

## CC=C(C)C(=O)O [Tiglic acid]
[1]; SRSF2 genotype: SRSF2 P95H/wt
  cell viability: 102% and 106%
[1]; SRSF2 genotype: SRSF2 wt/wt
  cell viability: 109%
[2]; SRSF2 genotype: SRSF2 P95H/wt
  cell viability: 101%
[2]; SRSF2 genotype: SRSF2 wt/wt
  cell viability: 103%
[3]; SRSF2 genotype: SRSF2 P95H/wt
  cell viability: 102%
[3]; SRSF2 genotype: SRSF2 wt/wt
  cell viability: 109%
[4]; SRSF2 genotype: P95H/wt
  cell viability: 110%
[4]; SRSF2 genotype: wt/wt
  cell viability: 98%

## O=C(CCCCCCC(=O)Nc1ccccc1)NO [Vorinostat (SAHA, MK0683)]
[1]; SRSF2 genotype: SRSF2 P95H/wt
  cell viability: 1.62% and 17.9%
[1]; SRSF2 genotype: SRSF2 wt/wt
  cell viability: 10.1%
[2]; SRSF2 genotype: SRSF2 P95H/wt
  cell viability: 4.92%
[2]; SRSF2 genotype: SRSF2 wt/wt
  cell viability: 8.5%
[3]; SRSF2 genotype: SRSF2 P95H/wt
  cell viability: 0.83%
[3]; SRSF2 genotype: SRSF2 wt/wt
  cell viability: 0.28%
[4]; SRSF2 genotype: P95H/wt
  cell viability: 1.15%
[4]; SRSF2 genotype: wt/wt
  cell viability: 4.64%

## Cc1nc(Nc2ncc(C(=O)Nc3c(C)cccc3Cl)s2)cc(N2CCN(CCO)CC2)n1 [Dasatinib]
[1]; SRSF2 genotype: SRSF2 P95H/wt
  cell viability: 21.5% and 39.8%
[1]; SRSF2 genotype: SRSF2 wt/wt
  cell viability: 27.1%
[2]; SRSF2 genotype: SRSF2 P95H/wt
  cell viability: 68.1%
[2]; SRSF2 genotype: SRSF2 wt/wt
  cell viability: 61.3%
[3]; SRSF2 genotype: SRSF2 P95H/wt
  cell viability: 40.3%
[3]; SRSF2 genotype: SRSF2 wt/wt
  cell viability: 35.1%
[4]; SRSF2 genotype: P95H/wt
  cell viability: 31.8%
[4]; SRSF2 genotype: wt/wt
  cell viability: 40.6%
